The values below come from ChEMBL document CHEMBL3988442, “University of Dundee, Small-Polar-MMV Screening Library” (2021).

The target in this assay is AMP-activated protein kinase, AMPK (Homo sapiens) (UniProt P54646+O43741+P54619+Q9UGJ0+Q9Y478+Q13131+Q9UGI9). Nature of the assay: AMP-dependent Kinase enzyme assay. An in vitro enzyme assay that detects ADP turnover that is directly proportional to AMPK activity. This uses naive AMPK that is activated during the assay with MK-8722. The assay is classed as functional. More on the design: scale not given: direction of the effect not stated beside the values. The following applies: 30 µM.
In the case of `CC(CN1CCOCC1)n1cncc1-c1cnn(Cc2ccccc2)c1` (stereo not given), the Percent Effect came out at 2.92%.
Take `Cc1cc(C)n(CC2CCN(CC(O)COc3ccccc3)CC2)n1` (stereo not given): the Percent Effect amounted to 2.9%.
For `CCN(CC1CCCO1)C(=O)NCCNC(=O)c1ccccc1F` (stereo not given), the Percent Effect is 1.37%.
The value for `CCc1oc(C(=O)OC)cc1Cn1cccc(C(F)(F)F)c1=O` was 6.73%.
The value for `CC(OCC1CC1)C(=O)Nc1cccc(C(=O)Nc2ccncc2)c1` (stereo not given) was 17.8%; that for `CN(C)S(=O)(=O)N1CCCC(c2nccnc2-c2cccc(Cl)c2)C1` (stereo not given) was 16%; that for `CC(C(=O)NCC(C)(C)c1ccc2c(c1)OCO2)n1ccnc1` (stereo not given) was 0.66%.
Turning to `Cc1cc(NC(=O)N2CCC[C@@H]2CO)nn1-c1ccccc1Cl`, the Percent Effect was found to be 3.2%.
The value for `Cc1nc2c(c(N[C@@H](CO)C(N)=O)n1)Cc1ccccc1OC2` was -0.406%; that for `O=c1cc(N2CCNCC2)cnn1Cc1noc(C2CCCC2)n1` was -1.96%.
As for `Cc1ccc2nc(CNCCCOc3ccccc3)cc(O)c2c1`, the Percent Effect turned out to be 2.49%.
The value for `CN(C)S(=O)(=O)NC1CCCc2c1cnn2-c1ccc(C(C)(C)C)cc1` (stereo not given) was 88.7%.
The value for `CCN(C(=O)Cn1cc(Cl)cn1)c1ccccc1` was -10.4%; that for `CN(Cc1nc2ccccc2[nH]1)C(=O)CN(C)c1ccc(Cl)cn1` was -0.551%.
The value for `Cc1cc(C)c2[nH]c(C(=O)NCCN3CCOC3=O)c(C)c2c1` was 16.4%; that for `CN(Cc1noc(C2CC2)n1)C1CCN(CCn2cccn2)C1` (stereo not given) was 5.76%.
For `COc1cccc(NC(=O)CN(C(C)C)C2CC2)c1`, the Percent Effect is -0.663%.
For the compound `Cc1noc(CCCNC(=O)C2CSCN2C(=O)C(C)(C)C)n1` (stereo not given), the Percent Effect is -6.28%.
The value for `O=C(Cc1ccccc1Cl)Nc1cc(N2CCCC2)ncn1` was 0.395%; that for `CCOc1ccc(Br)cc1S(=O)(=O)N(CC)Cc1ccc(N(C)C)cc1` was -7.47%.
For the compound `COCCN1CC2(CCCN(Cc3cc(=O)c(OC)co3)C2)CCC1=O` (stereo not given), the Percent Effect is -2.15%.
In the case of `COCCC(C)NCc1ccccc1-n1ccnc1` (stereo not given), the Percent Effect was -0.71%.
As for `CN(C)CCNC(=O)CCC1CCN(C(=O)c2ccc(O)cn2)CC1`, the Percent Effect came out at 7.4%.
The value for `FC(F)(F)Oc1ccc(CN2CCCC(n3cncn3)C2)cc1` (stereo not given) was 3.31%; that for `O=C(NCCS(=O)(=O)N1CCN(c2ncccn2)CC1)C1CCCC1` was -1.53%.
For the compound `Cc1cccc(OC2CCN(Cc3ncc[nH]3)CC2)c1`, the Percent Effect is -0.938%.
In the case of `Cc1ccc(NC(=O)NCCn2cnc(C)c(C)c2=O)cc1F`, the Percent Effect was found to be 1.89%.
The value for `CCOCCCNCc1cc(O)c2cc(C)ccc2n1` was -9.04%; that for `COc1ccc(CCNC(=O)c2ccc(=O)n(C)c2)c(Cl)c1` was 5.99%; that for `Cc1ccc(C)c(CC(=O)NC2CCCS(=O)(=O)C2)c1` (stereo not given) was -5.26%.
The value for `CCOC(=O)N(C)CC(=O)NCCc1coc(-c2ccc(C)cc2)n1` was -1.7%; that for `O=C(Cc1ccccc1O)NC1CCCN(c2ccccc2F)C1=O` (stereo not given) was 8.51%.
The value for `CCC(c1ccccc1)S(=O)(=O)CCO` (stereo not given) was 0.669%; that for `CCC[C@@H]1CN(Cc2ccc(C(F)(F)F)nc2)C[C@H]1NS(C)(=O)=O` was 4.44%; that for `O=C(NCC1CCS(=O)(=O)C1)N(Cc1ccco1)C1CC1` (stereo not given) was -4.86%.
For the compound `Cn1cc(C(=O)NCc2ccc(OC3CCCCC3)nc2)ccc1=O`, the Percent Effect is -0.122%.
The value for `CN(CC(O)C(F)(F)F)C(=O)Nc1cccc(C(F)F)c1` (stereo not given) was -0.316%; that for `O=C1NCCCN1Cc1nc(-c2ccc(N3CCCCC3)cc2)no1` was 3.5%.
Take `Cc1nnc(N2CCc3cncnc3C2)c(C#N)c1C`: the Percent Effect was -187%.
Consider `Cc1ccc(Cl)c(C)c1NC(=O)N1CCCN(Cc2ccccn2)CC1`, for which the Percent Effect was 2.6%.
